According to ChEMBL document CHEMBL1961873, “Compounds: GSK PKIS; Assays: Nanosyn kinase panel” (2012):

What was measured:
[1] = target: Sphingosine kinase 1 (Homo sapiens) (UniProt Q9NYA1); conditions: at 1 µM;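 also: mean SPHK1 inhibition value reported from the GSK PKIS kinase panel screen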
[2] = target: T1, Sphingosine kinase 2 (Homo sapiens) (UniProt Q9NRA0); conditions: at 0.1 µM
T1 sequence (whole entry): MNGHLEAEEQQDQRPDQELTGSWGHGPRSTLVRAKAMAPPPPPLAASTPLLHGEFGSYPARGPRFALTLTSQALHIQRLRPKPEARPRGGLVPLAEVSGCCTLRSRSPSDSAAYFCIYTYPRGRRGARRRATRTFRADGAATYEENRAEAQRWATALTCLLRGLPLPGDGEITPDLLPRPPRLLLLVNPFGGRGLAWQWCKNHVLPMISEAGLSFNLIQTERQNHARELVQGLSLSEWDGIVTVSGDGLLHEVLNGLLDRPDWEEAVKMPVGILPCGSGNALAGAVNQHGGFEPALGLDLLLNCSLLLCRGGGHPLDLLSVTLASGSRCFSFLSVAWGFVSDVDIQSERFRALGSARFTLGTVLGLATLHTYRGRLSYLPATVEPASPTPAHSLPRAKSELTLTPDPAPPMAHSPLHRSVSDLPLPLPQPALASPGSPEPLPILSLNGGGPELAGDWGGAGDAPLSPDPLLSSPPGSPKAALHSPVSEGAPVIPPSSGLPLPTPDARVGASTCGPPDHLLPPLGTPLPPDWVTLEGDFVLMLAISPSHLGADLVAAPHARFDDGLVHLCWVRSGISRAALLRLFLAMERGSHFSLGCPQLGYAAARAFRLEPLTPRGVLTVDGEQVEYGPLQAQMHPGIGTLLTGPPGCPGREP

[3] = target: T1, Sphingosine kinase 2 (Homo sapiens); conditions: at 1 µM
[4] = target: Casein kinase II subunit alpha (Homo sapiens) (UniProt P68400); conditions: at 0.1 µM
Sequence of Casein kinase II subunit alpha (Homo sapiens) (P68400 whole entry, looked up): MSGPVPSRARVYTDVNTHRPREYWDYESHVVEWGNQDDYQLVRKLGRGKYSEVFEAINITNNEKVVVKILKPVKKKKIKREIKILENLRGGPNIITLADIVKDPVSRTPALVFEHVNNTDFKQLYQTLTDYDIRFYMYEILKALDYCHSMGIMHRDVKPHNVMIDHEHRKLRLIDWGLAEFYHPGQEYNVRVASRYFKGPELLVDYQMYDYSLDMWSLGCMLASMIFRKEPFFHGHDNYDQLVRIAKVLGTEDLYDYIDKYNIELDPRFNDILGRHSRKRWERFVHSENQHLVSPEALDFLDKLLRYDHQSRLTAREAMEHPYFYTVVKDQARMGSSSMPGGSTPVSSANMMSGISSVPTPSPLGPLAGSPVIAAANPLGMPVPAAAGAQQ

[5] = target: Casein kinase II subunit alpha (Homo sapiens) (UniProt P68400); conditions: at 1 µM
[6] = target: T2, Inhibitor of nuclear factor kappa-B kinase subunit alpha (Homo sapiens) (UniProt O15111); conditions: at 0.1 µM
T2 sequence (whole entry): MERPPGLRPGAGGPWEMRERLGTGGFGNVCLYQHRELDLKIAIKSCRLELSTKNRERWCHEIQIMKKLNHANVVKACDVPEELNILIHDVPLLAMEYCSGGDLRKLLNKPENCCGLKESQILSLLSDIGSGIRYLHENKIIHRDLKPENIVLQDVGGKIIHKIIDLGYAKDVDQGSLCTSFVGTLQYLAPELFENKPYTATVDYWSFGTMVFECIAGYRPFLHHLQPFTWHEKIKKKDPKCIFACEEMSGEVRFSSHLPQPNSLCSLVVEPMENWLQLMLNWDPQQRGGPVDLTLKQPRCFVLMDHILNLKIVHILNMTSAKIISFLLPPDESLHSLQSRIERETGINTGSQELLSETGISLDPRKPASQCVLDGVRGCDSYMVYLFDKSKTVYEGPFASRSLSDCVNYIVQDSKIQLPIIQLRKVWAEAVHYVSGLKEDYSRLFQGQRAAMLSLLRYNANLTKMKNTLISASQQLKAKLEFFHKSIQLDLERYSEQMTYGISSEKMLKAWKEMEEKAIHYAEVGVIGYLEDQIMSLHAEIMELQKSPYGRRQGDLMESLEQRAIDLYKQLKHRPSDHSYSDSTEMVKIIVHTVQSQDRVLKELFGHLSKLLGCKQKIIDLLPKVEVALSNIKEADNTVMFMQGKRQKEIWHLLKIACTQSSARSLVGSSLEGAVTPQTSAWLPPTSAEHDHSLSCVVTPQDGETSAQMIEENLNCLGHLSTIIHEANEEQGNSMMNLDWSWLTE

[7] = target: T2, Inhibitor of nuclear factor kappa-B kinase subunit alpha (Homo sapiens); conditions: at 1 µM
[8] = target: T3, Inhibitor of nuclear factor kappa-B kinase subunit beta (Homo sapiens) (UniProt O14920); conditions: at 0.1 µM
T3 sequence (whole entry): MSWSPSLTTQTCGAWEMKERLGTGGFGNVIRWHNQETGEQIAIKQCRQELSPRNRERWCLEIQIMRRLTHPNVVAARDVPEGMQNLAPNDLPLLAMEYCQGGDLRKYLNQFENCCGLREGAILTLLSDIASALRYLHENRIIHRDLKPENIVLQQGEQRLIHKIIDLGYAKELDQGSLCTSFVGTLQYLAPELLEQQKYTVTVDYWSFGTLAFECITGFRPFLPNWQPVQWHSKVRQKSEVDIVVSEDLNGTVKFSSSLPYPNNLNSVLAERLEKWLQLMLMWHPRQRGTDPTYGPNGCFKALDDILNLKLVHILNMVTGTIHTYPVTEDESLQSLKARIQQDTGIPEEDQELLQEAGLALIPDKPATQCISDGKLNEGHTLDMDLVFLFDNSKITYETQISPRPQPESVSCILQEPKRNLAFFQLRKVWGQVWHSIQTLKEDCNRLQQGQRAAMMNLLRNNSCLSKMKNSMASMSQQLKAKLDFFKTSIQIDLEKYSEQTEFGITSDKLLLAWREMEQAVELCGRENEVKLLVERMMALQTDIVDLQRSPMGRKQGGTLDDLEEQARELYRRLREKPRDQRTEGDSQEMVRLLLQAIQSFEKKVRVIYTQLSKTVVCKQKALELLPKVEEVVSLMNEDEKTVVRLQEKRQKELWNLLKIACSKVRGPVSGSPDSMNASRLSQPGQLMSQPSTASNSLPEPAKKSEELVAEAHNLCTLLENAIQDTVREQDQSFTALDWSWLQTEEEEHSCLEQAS

[9] = target: T3, Inhibitor of nuclear factor kappa-B kinase subunit beta (Homo sapiens); conditions: at 1 µM
[10] = target: T4, Inhibitor of nuclear factor kappa-B kinase subunit epsilon (Homo sapiens) (UniProt Q14164); conditions: at 0.1 µM;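 also: mean inhibition of IKKε reported, from the GSK PKIS dataset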
T4 sequence (whole entry): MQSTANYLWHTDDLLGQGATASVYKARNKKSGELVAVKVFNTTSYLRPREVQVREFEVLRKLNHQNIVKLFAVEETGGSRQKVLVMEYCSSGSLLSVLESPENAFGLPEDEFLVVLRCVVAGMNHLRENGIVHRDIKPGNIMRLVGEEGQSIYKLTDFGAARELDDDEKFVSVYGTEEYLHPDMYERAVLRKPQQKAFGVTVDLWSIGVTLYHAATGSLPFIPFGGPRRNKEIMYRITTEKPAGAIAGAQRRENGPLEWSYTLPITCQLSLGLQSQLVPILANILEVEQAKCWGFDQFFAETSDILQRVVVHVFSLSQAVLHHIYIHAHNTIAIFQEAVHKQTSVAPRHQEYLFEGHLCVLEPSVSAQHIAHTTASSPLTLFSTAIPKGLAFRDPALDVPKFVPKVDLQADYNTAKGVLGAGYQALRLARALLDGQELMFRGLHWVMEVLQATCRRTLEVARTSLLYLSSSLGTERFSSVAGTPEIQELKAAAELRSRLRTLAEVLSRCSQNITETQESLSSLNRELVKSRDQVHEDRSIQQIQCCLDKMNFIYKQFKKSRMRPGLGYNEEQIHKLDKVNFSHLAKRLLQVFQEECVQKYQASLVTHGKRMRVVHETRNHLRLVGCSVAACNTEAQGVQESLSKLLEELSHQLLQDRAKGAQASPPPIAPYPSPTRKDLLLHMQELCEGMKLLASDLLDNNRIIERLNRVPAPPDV

Sequence of Sphingosine kinase 1 (Homo sapiens) (Q9NYA1 whole entry): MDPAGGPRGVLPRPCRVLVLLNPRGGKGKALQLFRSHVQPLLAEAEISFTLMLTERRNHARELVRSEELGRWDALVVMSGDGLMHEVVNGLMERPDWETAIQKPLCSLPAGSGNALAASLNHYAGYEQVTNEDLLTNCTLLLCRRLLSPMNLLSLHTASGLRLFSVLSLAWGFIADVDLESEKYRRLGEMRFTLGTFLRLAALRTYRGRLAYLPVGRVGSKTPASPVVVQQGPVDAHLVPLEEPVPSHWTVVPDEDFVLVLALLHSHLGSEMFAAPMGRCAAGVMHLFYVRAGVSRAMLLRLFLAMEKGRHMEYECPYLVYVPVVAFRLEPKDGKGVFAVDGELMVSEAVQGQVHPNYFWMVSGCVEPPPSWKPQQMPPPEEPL

Q: What does the source list for CS(=O)(=O)CCNCc1ccc(-c2ccc3ncnc(Nc4ccc(OCc5cccc(F)c5)c(C(F)(F)F)c4)c3c2)o1?
A: inhibition [1]: -2.4%; inhibition [2]: 0.03%; inhibition [3]: 0.79%; inhibition [4]: 3.22%; inhibition [5]: 5.65%; inhibition [6]: 7.6%; inhibition [7]: 5.45%; inhibition [8]: 5.87%; inhibition [9]: 5.15%; inhibition [10]: 5.42%
